The whole screen tested about 39,000 compounds, of which about 1,500 (3.8%) were called active. This is one part of a sample in which actives are shown more often than they occur.
tested on: HSkMC (human skeletal muscle cells); test: cytotoxicity call (relative viability < 0.9); details: 10 µM

Row | Compound | cytotoxicity call
1 | COc1cccc(CNC(=O)C[C@H]2C=C[C@H](NC(=O)C3CCOCC3)[C@@H](CO)O2)c1 | inactive
2 | COc1ccc(CN(C)C[C@H]2OCCCC[C@@H](C)Oc3ccc(NC(=O)Nc4cccc5ccccc45)cc3C(=O)N([C@@H](C)CO)C[C@H]2C)cc1 | active
3 | O=C(Nc1ccc(C(F)(F)F)cc1)Nc1ccc2c(c1)[C@H]1C[C@H](CC(=O)N3CCc4ccccc4C3)O[C@H](CO)[C@H]1O2 | active
4 | Cc1noc(C)c1NC(=O)N(C)C[C@H]1Oc2ccc(NC(=O)CCCN(C)C)cc2C(=O)N([C@@H](C)CO)C[C@H]1C | inactive
5 | NC(=S)N/N=C/c1ccncc1 | inactive
6 | O=C(O)CNC(=O)c1[nH]nc2ccccc12 | inactive
7 | CC(C)(C)c1ccc(C(=O)CCCN2CCC(OC(c3ccccc3)c3ccccc3)CC2)cc1 | active
8 | C[C@H]1CN([C@@H](C)CO)C(=O)Cc2cc(NC(=O)Nc3ccc(C(F)(F)F)cc3)ccc2O[C@H]1CN(C)Cc1ccc(Cl)c(Cl)c1 | active
9 | O=C(NC1CCCCCCC1)c1ccccc1-c1ccccc1 | inactive
10 | CC(C)c1cc(C(C)C)c(CC(=O)NS(=O)(=O)Oc2c(C(C)C)cccc2C(C)C)c(C(C)C)c1 | active
11 | Cc1ccc(S(=O)(=O)Nc2ccc3c(c2)C(=O)N([C@H](C)CO)C[C@H](C)[C@H](CN(C)S(=O)(=O)c2ccc(F)cc2)OCCCC[C@H](C)O3)cc1 | inactive
12 | COc1ccc(CN(C)C[C@H]2Oc3ccc(NC(=O)Nc4ccc(C(F)(F)F)cc4)cc3C(=O)N([C@@H](C)CO)C[C@@H]2C)cc1 | active
13 | C=CCC[C@H](Cc1ccc(F)cc1)C(=O)OC[C@H](Cc1c[nH]c2ccccc12)NC(=O)[C@@H](CC=C)CC(=O)N[C@@H](CO)Cc1ccccc1 | active
14 | COc1ccc(S(=O)(=O)N(C)C[C@@H]2OCCCC[C@@H](C)Oc3ccc(NC(=O)Nc4ccccc4)cc3C(=O)N([C@@H](C)CO)C[C@H]2C)cc1 | inactive
15 | OC[C@H]1CC[C@@H]2O[C@H](CCc3ccc(C#CCc4ccccc4)cc3)[C@@H](n3cc(-c4ccccc4)nn3)C[C@@H]2O1 | inactive
16 | C[C@@H]1CNC[C@H](C)N1 | inactive
17 | COc1ccc(NC(=O)N(C)C[C@@H]2OCCCC[C@@H](C)Oc3ccc(NC(=O)c4ccccc4)cc3C(=O)N([C@@H](C)CO)C[C@H]2C)cc1 | inactive
18 | COc1ccc(S(=O)(=O)Nc2ccc3c(c2)C(=O)N([C@H](C)CO)C[C@H](C)[C@@H](CN(C)Cc2ccc(Cl)c(Cl)c2)OCCCC[C@@H](C)O3)cc1 | inactive
19 | C=CC[C@@H](CC(=O)N[C@H](CO)Cc1ccccc1)C(=O)NC[C@H](OC(=O)[C@@H](CC=C)Cc1ccc(F)cc1)c1ccccc1 | active
20 | C[C@H](CO)N1C[C@H](C)[C@@H](CN(C)Cc2cccc(C(=O)Nc3ccccc3N)c2)OCc2ccccc2-c2c(n(C)c3ccccc23)C1=O | inactive
21 | C[C@@H]1CCCCO[C@H](CN(C)C(=O)Nc2ccc(F)cc2)[C@H](C)CN([C@@H](C)CO)C(=O)c2cc(NC(=O)NC3CCCCC3)ccc2O1 | inactive

Row | Compound | cytotoxicity call
22 | C[C@@H]1CN([C@@H](C)CO)S(=O)(=O)c2ccc(-c3cncnc3)cc2O[C@@H]1CN(C)C(=O)Cc1cccnc1 | inactive
23 | C[C@@H]1CN([C@@H](C)CO)C(=O)Cc2cc(NC(=O)Nc3ccc(F)cc3)ccc2O[C@@H]1CN(C)Cc1ccc(-c2ccccc2)cc1 | inactive
24 | C[C@@H]1CN([C@H](C)CO)C(=O)CCCn2cc(nn2)CO[C@H]1CN(C)C(=O)Nc1ccccc1C(F)(F)F | inactive
25 | COc1ccc(CN(C)C[C@@H]2OCCCC[C@H](C)Oc3ccc(NS(=O)(=O)c4ccc(F)cc4)cc3C(=O)N([C@@H](C)CO)C[C@@H]2C)cc1 | inactive
26 | COc1ccc(-c2cnc3c(c2)C(=O)N([C@@H](C)CO)C[C@@H](C)[C@@H](CN(C)C(=O)Cc2cccnc2)O3)cc1 | inactive
27 | CCCCC(=O)c1ccc(O)cc1 | inactive
28 | CO[C@H]1CN(C)C(=O)c2cc(NS(=O)(=O)c3cn(C)cn3)ccc2OC[C@H](C)N(Cc2cccc(F)c2)C[C@@H]1C | inactive
29 | COc1ccc(S(=O)(=O)N(C)C[C@@H]2OCCCC[C@H](C)Oc3ccc(NC(=O)Nc4ccccc4)cc3C(=O)N([C@@H](C)CO)C[C@@H]2C)cc1 | inactive
30 | O=c1ccoc2cc(O)c([C@H]3O[C@H](CO)[C@@H](O)[C@H](O)[C@@H]3O)c(O)c12 | inactive
31 | Cc1ccc(S(=O)(=O)N(C)C[C@@H]2OCCCC[C@@H](C)Oc3ccc(NC(=O)Nc4cccc5ccccc45)cc3C(=O)N([C@H](C)CO)C[C@@H]2C)cc1 | inactive
32 | COc1cccc2c1C(=O)c1c(O)c3c(c(O)c1C2=O)C[C@@](O)(C(C)=O)C[C@@H]3O[C@H]1C[C@H](N)[C@H](O)[C@H](C)O1 | active
33 | CN1C[C@H](O)COC[C@@H]2O[C@@H](CC(=O)N3CCN(c4ccccc4)CC3)CC[C@H]21 | inactive
34 | CC(=O)N1CCN(C(=O)Cc2ccc(S(C)(=O)=O)cc2)C[C@@H](O)C1 | inactive
35 | O=C(C[C@@H]1C[C@@H]2c3cc(NS(=O)(=O)c4ccc(F)cc4)ccc3O[C@@H]2[C@H](CO)O1)NCCN1CCCCC1 | inactive
36 | C[C@@H]1CN([C@@H](C)CO)C(=O)c2cc(NC(=O)Nc3ccccc3)ccc2O[C@H]1CN(C)S(C)(=O)=O | inactive
37 | C[C@H]1C(=O)C(=O)[C@@H]2O[C@@H]2C1=O | inactive
38 | C[C@H]1CN([C@@H](C)CO)C(=O)c2cccc(NC(=O)Nc3ccc(F)cc3)c2O[C@@H]1CN(C)Cc1ccc(-c2ccccc2)cc1 | inactive
39 | C[C@H]1CN([C@@H](C)CO)C(=O)Cc2cc(NC(=O)Nc3cccc4ccccc34)ccc2O[C@@H]1CN(C)C(=O)Nc1ccc(C(F)(F)F)cc1 | inactive
40 | Cc1ccc(S(=O)(=O)Nc2ccc3c(c2)CC(=O)N([C@H](C)CO)C[C@@H](C)[C@@H](CN(C)Cc2ccc(Oc4ccccc4)cc2)O3)cc1 | inactive
41 | C[C@@H]1CN([C@@H](C)CO)C(=O)c2cc(NC(=O)Nc3ccc(C(F)(F)F)cc3)ccc2O[C@@H](C)CCCCO[C@@H]1CN(C)C(=O)Nc1cccc2ccccc12 | active
42 | C[C@@H]1CN([C@H](C)CO)C(=O)c2cc(NC(=O)CCCN(C)C)ccc2O[C@H]1CN(C)S(=O)(=O)c1ccccc1 | inactive

From the antibiotic and cytotoxicity screens of Wong et al. (2023)
